Measurements as given in PubChem BioAssay AID2551 (National Center for Advancing Translational Sciences (NCATS), 2010).
The campaign covered roughly 310,000 compounds. About 17,000 (5.5%) were called active. Roughly 11% stayed inconclusive and do not appear here. Calls come from the whole dose curve; as a rule, active = well fitted inhibition curve with a large enough effect; inconclusive = small, poorly fitted or top-dose-only effect, or effect the other way; inactive = no such curve, though single readings can be large or run the other way. Shown is part of a subset that was picked to be rich in actives.

Molecular target: Nuclear receptor ROR-gamma (Mus musculus) (UniProt P51450)
Sequence (P51450 whole entry, looked up): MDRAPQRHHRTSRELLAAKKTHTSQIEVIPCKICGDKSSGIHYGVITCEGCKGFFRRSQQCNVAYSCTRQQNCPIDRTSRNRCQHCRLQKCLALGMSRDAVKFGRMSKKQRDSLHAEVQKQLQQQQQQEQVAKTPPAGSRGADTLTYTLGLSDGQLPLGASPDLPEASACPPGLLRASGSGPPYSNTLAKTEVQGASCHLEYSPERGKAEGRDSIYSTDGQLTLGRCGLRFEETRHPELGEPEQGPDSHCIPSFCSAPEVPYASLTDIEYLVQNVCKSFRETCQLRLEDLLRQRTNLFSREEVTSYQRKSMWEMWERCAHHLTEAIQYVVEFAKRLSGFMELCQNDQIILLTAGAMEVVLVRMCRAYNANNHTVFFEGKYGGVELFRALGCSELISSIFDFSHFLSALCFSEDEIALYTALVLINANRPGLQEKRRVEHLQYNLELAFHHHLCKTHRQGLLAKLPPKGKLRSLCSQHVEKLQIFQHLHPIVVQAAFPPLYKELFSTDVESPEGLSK
Experiment: qHTS for inhibitors of ROR gamma transcriptional activity; note: nearly all actives have a fitted effect of over 60% in size
Settings: Drosophila S2 Gal4-RORgamma UAS-luciferase reporter, 20 h; series mostly up to 53.6 µM; activity change, negative = inhibition: at the top concentration
Method in brief: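 Stable Schneider cell line, Gal4 DNA-binding domain fused to ROR gamma, UAS-luciferase. Cmpd 1 hr RT → CuSO4 700 uM final → 20 hr RT → luciferase reagent 10 min → luminescence.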
% is set by controls: 0 for no effect and ±100 for the full control effect; potency is the fitted concentration of half-maximal effect.

Activity change, negative = inhibition, inactive:
COc1ccc(S(=O)(=O)N2CCC(C(=O)NCc3ccco3)CC2)cc1C -9.61%, C=CCOC(=O)C1=C(C)OC(N)=C(C#N)C1c1ccc(F)cc1 (stereo not drawn) -3.91%, Cn1c(=O)cc(OCC(=O)N2CCN(c3ccccc3F)CC2)c2ccccc21 -6.44%, CCSc1nc2sc3c(c2c(=O)n1-c1ccc(C)cc1)CCN(C)C3 -4.38%, Cc1cc(C)c2c(Cn3ccnc3)cc(=O)oc2c1 2%, CCCCOc1ccc(-c2nnc(-c3ccco3)o2)cc1 -32.9%, Cc1ccnc2nc(C(=O)OCC(=O)N(CC(C)C)CC(C)C)nn12 25.7%, COc1cccc(/C=N/NC(=O)c2cccc([N+](=O)[O-])c2)c1OS(=O)(=O)c1ccc(C)cc1 -19.9%, O=c1c(-c2ccc(F)cc2)nc2cnc(N3CCNCC3)nc2n1Cc1cccs1 -5.47%, COc1ccc(NC(=O)NN2CCN(C)CC2)c(OC)c1 10.2%, C=CCN1C(=O)C(Cc2cccc(Cl)c2)S/C1=N/N=C/c1ccco1 (stereo not drawn) -19%, Cn1c(CCNS(=O)(=O)c2ccc(F)cc2)nnc1SCc1cccnc1 -11.7%, CC(C)C(=O)Nc1cccc(NC(=O)c2ccc([N+](=O)[O-])cc2Cl)c1 32.2%, Cn1c2c(c(=O)n(C)c1=O)CN(Cc1ccco1)CN2 0%, CNS(=O)(=O)c1cccc(C(=O)NC2CCCc3ccccc32)c1 (stereo not drawn) -15.4%, C[C@H](NC(=O)C1CC(=O)N(c2ccc3c(c2)OCCO3)C1)C(=O)N1CCC(C(=O)O)CC1 (stereo partly drawn) -3.96%, S=C1SCN(CCN2CCOCC2)CN1Cc1ccccc1 -38.9%, COc1cc2c(C(=O)O)c(C)n(C)c2c2ccccc12 13.6%, Cc1ccc(N(CC(=O)NCC2CCCO2)C(=O)CNS(=O)(=O)c2ccc(Cl)cc2)cc1 (stereo not drawn) 37.3%, Cc1cccc(OCCC(=O)Nc2cc(S(=O)(=O)N3CCCCC3)ccc2N2CCOCC2)c1 -0.287%, C/C(=N/NC(=O)c1ccncc1)c1ccc2c(c1)OCO2 32.9%, CN(C)c1ccnc(Nc2ccc(F)cc2)c1C#N -2.79%, COc1cccc(CNC(=O)C2CCCN(c3ncnc4c3nc3n4CCCCC3)C2)c1 (stereo not drawn) -14.6%, CCOC(=O)c1sc(NC(=O)c2sc(C)nc2C)nc1C -27%, COCCn1c(N)c(NCc2ccccc2)c(=O)[nH]c1=O -16%, CCOc1cc(/C=C/c2nc3ccccc3c(=O)[nH]2)cc(Br)c1OC 28.2%, CCNC(=O)c1cnn(-c2ccccc2)c1-c1ccccc1 15.5%, O=C(CCc1ccccc1)NNC(=O)c1ccc(Br)cc1 -0.842%, Cc1ccc(-c2nc(C)sc2CC(=O)O)cc1 -0.336%, Cc1cccc(OC(C)C(=O)N2CCc3ccccc3C2)c1 (stereo not drawn) -19.3%, COc1ccc(N(CC(=O)N2CCCCCC2)S(=O)(=O)c2ccccc2)cc1 2.49%, NS(=O)(=O)c1ccc(CNC(=O)c2cccc(Oc3ccccc3)c2)cc1 -1.73%, CC(C)NS(=O)(=O)c1ccc(OCC(=O)NC2CCCCCC2)cc1 -17.8%, COc1ccc(-c2csc(NC(=O)c3ccc(N4C(=O)CCC4=O)cc3)n2)cc1OC -0.539%, CCOC(=O)C1CCN(S(=O)(=O)c2ccc3c(c2)N(C(C)=O)CCO3)CC1 2.26%, COC(=O)c1ccc(Nc2ncnc3sccc23)cc1 38.8%, Cc1c(OC(C)C(=O)NCC2CCC(C(=O)O)CC2)ccc2c1oc(=O)c1ccccc12 (stereo not drawn) 13.2%, O=C(NNC(=S)Nc1ccccc1)c1cccc(S(=O)(=O)N2CCOCC2)c1 -23.5%, O=C1CCCC2=C1C(c1ccccc1)n1c(s/c(=C/c3cccc(F)c3)c1=O)=N2 (stereo not drawn) 1.43%, Cc1ccc(CN2CCC(n3nccc3NC(=O)CCCc3ccccc3)CC2)o1 -40.9%, CCOc1cccc(-n2nnnc2-c2ccc(OC)cc2)c1 35.9%, O=C1NC(c2cccc(Cl)c2)Nc2ccccc21 (stereo not drawn) 19.6%, Cc1cc(CNC(=O)C2CCC(=O)N(CCc3ccc(Cl)cc3)C2)no1 (stereo not drawn) 0.942%, CCOC(=O)c1cc(S(=O)(=O)NCCc2ccc(OC)c(OC)c2)cn1C 1.39%, CCOC(=O)C1CCN(C(=O)CN2C(=O)c3cccnc3Oc3ccc(C)cc32)CC1 -7.07%, CCC(Cc1ccccc1)NS(=O)(=O)c1ccc2c(c1)NC(=O)CS2 (stereo not drawn) 17.2%, O=C(N/N=C/c1ccco1)c1ccc(C(=O)N/N=C/c2ccco2)o1 18.2%, CC(=O)OCC(NC(=O)C(Cc1ccccc1)NC(=O)OC(C)(C)C)C1OC(n2ccc(=O)[nH]c2=O)C(OC(C)=O)C1OC(C)=O (stereo not drawn) 25.8%, Cc1cc(C)cc(NC(=O)C2CCCN2S(=O)(=O)c2cccc3cccnc23)c1 (stereo not drawn) -19.2%, CCc1ccc(OCC2c3cc(OC)c(OC)cc3CCN2C(C)=O)cc1 (stereo not drawn) -7.5%, Cn1c(=O)c(-c2ccccc2)nc2cnc(N3CCNCC3)nc21 -20.6%, O=C(/C=C/c1ccc2c(c1)OCO2)NCc1cn2cc(Cl)ccc2n1 -15.5%, O=C(c1ccc(Cl)cc1)n1cnc2ccccc21 -14.8%, Cc1nc(=O)c(-c2ccccc2)c(C)n1-c1ccc(Br)cc1 2.1%, C[C@@H](NC(=O)[C@@H]1Cc2ccccc2CN1)C(=O)NC1CCCC1 5.75%, CC(=O)Oc1cccc(C(=O)Nc2ccccc2NC(=O)c2cccc(OC(C)=O)c2)c1 17.2%, Cc1cc(-c2nnc(SCC(=O)Nc3ccc(F)cc3)n2N)n[nH]1 -19%, O=C(c1c(F)cccc1F)N1CCN(c2ncc(Br)cn2)CC1 11.8%, COc1ncnc2sc3c(c12)CCCC3 -11.1%, COc1ccc(CNC(=O)C(c2ccc(O)cc2)N(Cc2ccco2)C(=O)c2snc(C(N)=O)c2N)cc1 (stereo not drawn) 42.5%, CCn1cc(CN2CCN(CC(C)(C)C)C(CCO)C2)c2ccccc21 (stereo not drawn) -8%, Cc1ccc(C(=O)OCC(=O)NC(=O)Cc2ccccc2)c(O)c1 -14.9%, Cc1ccc(Nc2nc(-c3sc(NC(=O)c4ccccc4)nc3C)cs2)cc1 -23.5%, Cc1sc2ncn(CC(=O)NCCCC(=O)N3CCN(c4ccccc4F)CC3)c(=O)c2c1C 8.6%, Cc1ccc(-n2ncc(C(=O)NC3CC3)c2C2CCN(C(=O)OC(C)(C)C)CC2)c(C)c1 0.982%, Cc1cccc(N2CCN(S(=O)(=O)c3ccc(-c4cc(C)no4)s3)CC2C)c1 (stereo not drawn) 2.22%, O=C(NCCN1CCOCC1)c1ccc2c(c1)ncn2C1CCCC1 6.51%, N#Cc1ccc(/C=C2\CCn3c2nc2cc(C(=O)O)ccc2c3=O)cc1 38.3%, CCOC(=O)c1c(NC(=O)c2ccc(N3CCOCC3)c([N+](=O)[O-])c2)sc(C)c1C -0.447%, CN(C)N1C(N)=C(C#N)C(c2ccc(Br)cc2)C2=C1CCCC2=O (stereo not drawn) 3.08%, NNC(=O)c1ccc(Cl)cc1Cl -13.6%, CCN(CC)S(=O)(=O)c1ccc(NC(=O)c2cnc(C)cn2)cc1 3.56%, O=C(CN1CCc2cc3c(cc2C1)OCCCO3)Nc1ccccc1 -0.965%, Cc1nn(-c2ccccn2)c2c1C(c1ccncc1)C1=C(CC(C)(C)CC1=O)N2 (stereo not drawn) -24.6%, C=CCc1ccccc1OCC(=O)N/N=C/c1ccccc1OCC 0.433%, CCOC(=O)c1c(NC(=O)CSc2nnc(C)c(=O)[nH]2)sc2c1CCC2 -24.2%, CCOC(=O)c1c(-c2ccc(C)cc2)csc1/N=C(\C)C1=C(O)c2ccccc2C1=O 1.71%, CCn1c(=O)cc(O)c2ccccc21 -5.33%, Cc1ccc(C)c(OCc2cc(C(=O)N3CCN(c4cnccn4)CC3)no2)c1 15.6%, O=C(Nc1ccc(NC(=O)c2ccccc2F)cc1)c1ccccc1F 0.482%, Cc1cc(C)c2c(NC(=O)C3CC3)nn(C)c2n1 10.5%, O=c1nc(N/N=C/c2ccco2)cn[nH]1 -16.9%, O=C(Nc1ccc([N+](=O)[O-])cc1)OCCc1ccccn1 11.2%, CCOC(=O)Cn1c(SC)nc2sc3c(c2c1=O)CC(C)(C)OC3 5.51%, CCc1cccc(C)c1NS(=O)(=O)c1cc(Br)cnc1N -4.25%

Potency, active:
O=C(Cc1ccccc1)NC(=S)Nc1ccc(N2CCCCC2)cc1 2.24 µM, CCCOc1ccc(C(=O)C(CCC(CNCC)C(=O)c2ccc(OCCC)cc2)CNCC)cc1 (stereo not drawn) 15.8 µM, CC(C)(C)C1CCC(=NNC(=O)c2cc(-c3ccccc3)n[nH]2)CC1 (stereo not drawn) 11.2 µM, O=C(N/N=C/c1ccccc1O)/C(=C/c1ccccc1)CCO 1.12 µM, CC1CN/C(=C\C(=O)c2ccc(Br)cc2)C(=O)N1 (stereo not drawn) 12.6 µM, Cc1ccc(Cn2c(NC(=O)c3ccco3)nc3ccccc32)cc1 0.282 µM, CC(NC(=S)NC1CCCCC1)C(c1ccccc1)N1CCOCC1 (stereo not drawn) 5.01 µM, COc1ccccc1N(CC(=O)N/N=C(\C)c1ccccc1O)S(=O)(=O)c1ccc(C)cc1 0.562 µM, CCCCN1C(=S)NC[C@@H]1C(C)CC (stereo partly drawn) 3.55 µM, Cc1ccc2c(c1)c1ncnc(N3CCc4ccccc4C3)c1n2C 15.8 µM, Nc1nc(CC(=O)CSc2ccc(Cl)cc2)nc(Nc2ccc(F)cc2)n1 14.1 µM, CC(C)c1ccc(N2CCN(C(=O)c3ccccc3NC(=O)/C=C(\C(=O)O)c3ccccc3)CC2)cc1 3.16 µM, COC(=O)/C=C\C(=O)Nc1cccc([N+](=O)[O-])c1 3.16 µM, S=C(NCCc1ccccc1)NCc1ccccc1Cl 7.94 µM, O=C(/C=C/c1ccc([N+](=O)[O-])o1)NNC(=O)c1ccc(F)cc1 2.82 µM, CCn1c(O)c(N=NC2=NC(=O)CS2)c2cc(C)ccc21 4.47 µM, CCOC(=O)c1c(C)[nH]c2c1-c1ccccc1C(=O)C2=O 3.55 µM, O=c1[nH]c(CCl)nc2cc(-c3ccc(Cl)cc3)sc12 7.08 µM, C(=N\Nc1ccc2ccccc2n1)/c1ccc2c(c1)OCO2 8.91 µM, CCOC(=O)C1=C(NC(=S)NC(=O)c2ccccc2)c2ccccc2CC1(C)C 4.47 µM, CCn1c(-c2ccncc2)n[nH]c1=S 5.01 µM, O=C(OC1CCOC1=O)c1ccc(-c2nc3ccccc3s2)s1 (stereo not drawn) 3.55 µM, COCCCNC(=S)N(Cc1ccccc1)Cc1ccc(F)cc1 15.8 µM
